tim10-1 inh – inhibits growth of tim10-1 mutant yeast. S. cerevisiae tim10-1 ts strain growth, BacTiter-Glo, 24 h. inhibition, % at 20 µM. 2.2% of 330,000 active;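 active = inhibition of at least 40%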;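 also: mutant grown at 25 °C; 0% = DMSO wells with yeast and 100% = wells holding no yeast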
tim23-1 inh – tim23-1 yeast growth inhibition. 1.3% of 330,000 active. S. cerevisiae tim23-1 growth, BacTiter-Glo luminescence, 24 h. inhibition, % at 20 µM;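 active = growth inhibition of the mutant yeast at or above 50%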;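 also: temperature-sensitive mutant grown at 25 °C; plate controls were DMSO-treated mutant yeast for no effect and medium wells lacking yeast for full effect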
TIM10 inh – growth inhibitors of TIM10 yeast strain | S. cerevisiae TIM10 strain growth, BacTiter-Glo luminescence, 24 h | inhibition, % at 10 µM | 1.4% of 330,000 active;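 active = inhibition of 40% or more at the single tested concentration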;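 also: wild-type TIM10 isogenic control strain grown at permissive 25 °C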
SKKanGAS inh – blocks kanamycin growth of S. pyogenes SKKanGAS strain | 1.3% of 300,000 active | BacTiter-Glo, 6 h | inhibition, % at 7.5 µM;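 active = mean replicate score, as percent of positive control median, at least 50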;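 also: strain carries kanamycin resistance gene driven by streptokinase promoter and grows in 40 µg/ml kanamycin; loss of luminescence reflects streptokinase promoter inhibition or plain growth inhibition; 0% = median of DMSO wells and 100% = positive control at its reference dose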
EBI2 block – EBI2 (human) antagonism | P32249 | EBI2 beta-arrestin recruitment, luminescence, 7a,25-OHC stimulated | inhibition, % at 5 µM | 0.81% of 360,000 active | AID 651636; in the data active = inhibition above about 38%;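 also: enzyme fragment complementation signal reports receptor beta-arrestin coupling in cells; 0% = agonist plus DMSO wells and 100% = wells without agonist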
Target sequence (P32249 whole entry, looked up, the tested form may be a part): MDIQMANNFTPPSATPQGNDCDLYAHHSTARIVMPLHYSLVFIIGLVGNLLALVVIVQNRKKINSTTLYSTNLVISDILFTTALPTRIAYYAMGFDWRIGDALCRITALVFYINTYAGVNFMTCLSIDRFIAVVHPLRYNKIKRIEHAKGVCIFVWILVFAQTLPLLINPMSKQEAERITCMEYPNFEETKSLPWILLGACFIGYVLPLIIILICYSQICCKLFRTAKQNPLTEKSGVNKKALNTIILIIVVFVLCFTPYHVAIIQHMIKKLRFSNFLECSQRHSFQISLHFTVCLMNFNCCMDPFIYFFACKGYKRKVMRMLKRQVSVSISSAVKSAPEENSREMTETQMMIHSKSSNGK
PfHsp90 yeast 2 – reduces growth (ATP signal) of yeast expressing P. falciparum Hsp90 | S. cerevisiae expressing PfHsp90, BacTiter-Glo ATP, 48 h; yeast lacking PDR1 and PDR3 efflux regulators | inhibition, % at 9.4 µM | 0.32% of 310,000 active | AID 504621;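 active = every replicate shows inhibition above about 80%, whatever the replicate mean, limit read from the data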;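 also: 0% = DMSO neutral controls and 100% = 20 µM radicicol positive controls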
tim10-1 confirm – confirmation of tim10-1 mutant yeast growth inhibitors | S. cerevisiae tim10-1 ts strain growth, BacTiter-Glo, 24 h | 56% of 7,400 active | shares compounds with tim10-1 inh | inhibition, % at 20 µM;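 active = inhibition of yeast growth at or above a set limit in either of two repeat tests at 20 µM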;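 also: tim10-1 mutant grown at permissive 25 °C to find synthetic lethal compounds; 0% = DMSO yeast wells and 100% = medium wells without yeast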
Starred values were filed as active, the others as inactive; . = not tested or not shown. Rows were chosen to be rich in hits. Some 4.7% of all compounds tested hit in one or more screens of this group.

SMILES	tim10-1 inh	tim23-1 inh	TIM10 inh	SKKanGAS inh	EBI2 block	PfHsp90 yeast 2	tim10-1 confirm
O=C(N/N=C/c1c(O)n(Cc2ccccc2)c(=O)c2ccccc12)c1cccnc1	27	7	8	48	5	-20	.
Cc1ccc(NCc2nnc(SCC(=O)c3ccccc3)o2)c(C)c1	42*	20	19	2	23	.	25
O=C1C=C(c2ccc(-c3ccccc3)cc2)C[C@@H](c2ccc(F)cc2)C1	-2	4	-12	.	24	-10	.
Cc1ccc(S(=O)(=O)N(Cc2cccnc2)Cc2cc3ccccc3[nH]c2=O)cc1	28	21	3	7	-5	-10	.
Cc1nnc(SCc2cc(=O)oc3ccc4ccccc4c23)n1Cc1ccccc1	46*	44	15	6	-7	3	24
COc1ccc(OCC(=O)Nc2ccc(S(=O)(=O)N3CCOCC3)cc2)cc1	48*	24	33	1	-7	-14	32*
Cc1ccc(-c2nn(-c3ccccc3)cc2C(=O)Nc2cccc(S(=O)(=O)NC3=NCCC3)c2)cc1	.	.	.	.	24	.	.
N#CCCN1CCCN(CCC#N)CCN(CCC#N)CCCN(CCC#N)CC1	1	4	-25	3	-2	16	.
O=C(NC1CC1)C1=C[C@H](c2ccc(C(F)(F)F)cc2)C[C@H](OCc2ccc(CO)cc2)O1	5	21	13	0	2	-13	.
COc1cccc(N=C2CC(C)(C)CC(=O)/C2=C(/O)c2ccccc2)c1	43*	38	13	11	6	-23	23
Cn1c(NCc2cc(Br)ccc2O)nc2ccccc21	38	7	7	-5	-6	.	.
Nc1ccc(C(=O)Nc2ccccc2C(=O)O)cc1	16	17	14	7	-11	.	.
CCOC(=O)c1ccc(NC(=S)Nc2ccc(C)cc2)cc1	6	19	3	3	22	2	.
Cc1cccc(C)c1OCC(=O)N(Cc1ccc(Cl)cc1)C1CCS(=O)(=O)C1 (centres undefined)	40*	36	15	-5	6	5	-7
CCOC(=O)c1ccc(N=Cc2cnc(N)nc2N)cc1	.	.	.	.	0	-19	.
Cc1nc2cc(C(F)(F)F)ccc2n1CCNc1nc(-c2ccc(F)cc2)cs1	46*	15	13	15	10	-22	22
CC1(C)C=Cc2c(ccc(-c3coc4cc(O)ccc4c3=O)c2O)O1	-4	14	3	-4	.	.	.
S=c1[nH]nc(CSCc2ccccc2Cl)n1-c1ccccc1	46*	23	15	-5	-6	26	37*
CCOc1ccc(NC(=O)Nc2c(C)n(C)n(-c3ccccc3)c2=O)cc1	-1	-8	-16	1	-7	6	.
COc1ccc(-c2nc3ccccn3c2NCc2ccc3c(c2)OCO3)cc1	42*	39	34	-1	-12	9	13
Nc1c(C(=O)NCc2ccc3c(c2)OCO3)c2nc3ccccc3nc2n1CCCN1CCOCC1	44*	8	4	8	18	-14	29
COCCCN1CC(=O)N2C(c3cccc(OC)c3OC)c3[nH]c4ccccc4c3C[C@H]2C1=O (some centres undefined)	11	14	26	-2	-1	14	.
O=C(C1CCCN(c2ncnc3c2nc2n3CCCCC2)C1)N1CCN(c2cccc(Cl)c2)CC1 (centres undefined)	41*	24	8	19	13	-2	4
O=C(COC(=O)C1CC2C=CC1C2)Nc1cccc(S(=O)(=O)N2CCCCCC2)c1 (centres undefined)	49*	37	38	-8	8	1	30
CCOc1ccccc1N1CCN(C(=O)Nc2cccc(Cl)c2)CC1	44*	14	21	3	14	.	14
CC(C)(C)Cc1nc2ccccc2n1CCc1ccccc1	41*	36	37	14	2	-14	27
Clc1cnc(N/N=C/c2cccs2)c(Cl)c1	-4	-5	-14	-2	4	4	.

Compound activity from PubChem.
